From the OligoGym collection come the findings set out here.
Also: reference of the scale not given here.

One assay concerns the target CAMK2N1. The assay is described as follows: pooled miR-30 sensor sort-seq; sequence = guide strand. As to conditions: shRNA.
Turning to TTCAGCACGTCATCAATCCTAT, the sensor-assay potency score (higher = more potent) was -0.353.
Same read-out and setting: in the case of ATCTTCAATAACAACCCGCTTG it was -0.788; in that of TTGTTGGTGTCCTGCAGGCGGC, -1.65.
On the same count and under the same terms, in the case of TTCAATAACAACCCGCTTGCTC it was 0.0759; in that of TCATCTTCAATAACAACCCGCT, 0.215; in that of AATAACAACCCGCTTGCTCCGG, -0.79.

The next assay deals with CAMKV. The description is as above. As to conditions: shRNA.
TTTCATTGTTGAACTGAGCAGA displayed a sensor-assay potency score (higher = more potent) of 0.188.
Same read-out and setting: with TATCTGTCAGTCACCTCCGATG the figure was -0.879; with TTAAACATACTGCCCTACCTTT, -0.684.
On the same count and under the same terms, with ATATCTGTCAGTCACCTCCGAT the figure was -0.99; with TTGCCTGTCGTCTTGTCCTTGG, -0.405; with TTCTGGAACTTCTTGCAGGTGT, -0.129.
The sequence TAACACAAATAACAGGGTCTTA yielded a sensor-assay potency score (higher = more potent) of -0.811.
Still for that read-out and setting: with TTGCTTGTGTCTCGCTCCGAGT the figure was -1.54; with TATAGTTCTTCTTGTCGCCCAG, -0.36; with TTATAGTTCTTCTTGTCGCCCA, 0.464.
TCACTGATGACAATCTTCGAGT gave a sensor-assay potency score (higher = more potent) of -1.01.
Consider TTGAACTGAGCAGAAAATCTGC, for which the sensor-assay potency score (higher = more potent) worked out at 0.22.

A further assay has as its target CAMSAP1L1. The assay is described as above. The conditions noted are these: shRNA.
The sequence TACACTCTCGTTATCACCCGTG came in with a sensor-assay potency score (higher = more potent) of 0.34.
The same measure, in the same setting: in the case of TTGTATTATGTGCTTATTGGAT it was -0.942.
For TTCACCACTTCAAACCACCAGA, the sensor-assay potency score (higher = more potent) is -0.595.
In turn, TTGATTTCTTCAGTTTCTGGGC registered a sensor-assay potency score (higher = more potent) of -0.439.
In turn, TACTGTATCCATATCTTCCATT displayed a sensor-assay potency score (higher = more potent) of -0.745.
Take TTATCCAGTACATGACAGCGTC: the sensor-assay potency score (higher = more potent) was -0.641.
The sequence TTCTGCTTTTTGATCATCCTTA registered a sensor-assay potency score (higher = more potent) of -0.157.
With TTTTGCAGCATCACTCTTGAGA, the sensor-assay potency score (higher = more potent) was -0.108.
On the same count and under the same terms, with TTCAACAGGTACATCAGCCTTT the figure was 0.426; with TACTTTTTCTATACTGACCATT, -0.4; with TTGTTCATGACAACAGAGCTTA, 0.195.

A further assay concerns the target CAPNS2. The assay is described as above. As to conditions: shRNA.
Consider TTTGTGCTTAGAAAGGACTTTG, for which the sensor-assay potency score (higher = more potent) was -0.468.
Same read-out and setting: with ATGACAGACACAATGCTCCGGC the figure was -0.17; with TAATTCAGCAGTAAAAGGCAGC, -0.377.
TCTATCTCTATCCAGAGACTTG had a sensor-assay potency score (higher = more potent) of -1.33.
In turn, TAAAATCCATATCTCCATCTTC had a sensor-assay potency score (higher = more potent) of -0.0154.
TAGACACTTGAATCAGGCCATC had a sensor-assay potency score (higher = more potent) of -1.43.
Sequence ATACTGCTTATAAACACACTGC showed a sensor-assay potency score (higher = more potent) of -0.451.
The sequence TATACTGAGCTGCTGCAGCCTC registered a sensor-assay potency score (higher = more potent) of -0.467.
For TAAAATTCACAATTCCTCCAAC, the sensor-assay potency score (higher = more potent) was -0.361.
TATCTCCATCTTCATTAGCATA: the sensor-assay potency score (higher = more potent) was -1.87.
Same read-out and setting: with TTTGTTGAGAATATTCATCAGA the figure was -0.0355.
